A short description of assay [1]: inhibitors of TNFa-induced NFkB p65 translocation, primary screen, imaging, HUVEC, MLSMR starter and 10KST1 sets (AID 438;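 active means inhibition above 20% together with a positive visual image hit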;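 further: compound added about 3h40 before a 20 min TNFalpha stimulation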;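 on inhibition: signal is the nuclear over cytoplasmic p65 intensity ratio per well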). The following applies: HUVEC TNFa-induced p65 nuclear translocation; cell count: measured here: nuclei count (cytotoxicity indicator), at 2.08 µM; inhibition: at 2 µM, stronger effect = higher value, 0% TNFa-plus-vehicle, 100% no-TNFa wells.
Assay [2] is described as follows: reduction of polyQ htt aggregates in cells – imaging, exon1htt(103Q)mCFP cells, high-content imaging, primary screen (AID 483;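 active means visual image review flags a hit and inhibition of aggregation exceeds 20%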;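 further: compound exposure lasted 3 days before fixation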;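 on nuclei count: percent of the per-plate median nuclei count of sample wells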). The conditions noted are these: exon1htt(103Q)mCFP cell line, aggregate imaging, at 2 µM; inhibition of aggregation: stronger effect = higher value; nuclei count: measured here: cell count, toxicity.
Assay [3] can be described thus: endothelial E-selectin expression blockers – imaging, HUVEC, immunofluorescence, MLSMR starter and 10KST1 sets, primary screen (AID 487;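 active means visually confirmed hit in the image check and inhibition above 20%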;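 on inhibition: signal is fraction of cell area covered by stained E-selectin grains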;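 on nuclei count: 100% = median nuclei count of all wells on the same plate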). The following applies: HUVEC TNFalpha-induced E-selectin immunofluorescence imaging, at 2 µM; inhibition: stronger effect = higher value; nuclei count: measured here: cell number, toxicity.
Assay [4] deals with Voltage-gated potassium channel subunit beta-2 (Rattus norvegicus) (UniProt P62483). The assay can be described thus: inhibitors of rat Kvbeta2 reductase activity – biochemical, NADPH fluorescence, primary screen (AID 622;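 active means fluorescence slope higher than the sample average by over 3 SD, cut at about -0.22 in these data, passing the limit was not always enough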;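 further: slope of raw intensity against log time taken from 70 to 1610 s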). The conditions noted are these: recombinant KvBeta, 4-cyanobenzaldehyde reduction, at 10 µM, stronger effect = higher value.
Sequence of Voltage-gated potassium channel subunit beta-2 (Rattus norvegicus) (P62483 whole entry, looked up): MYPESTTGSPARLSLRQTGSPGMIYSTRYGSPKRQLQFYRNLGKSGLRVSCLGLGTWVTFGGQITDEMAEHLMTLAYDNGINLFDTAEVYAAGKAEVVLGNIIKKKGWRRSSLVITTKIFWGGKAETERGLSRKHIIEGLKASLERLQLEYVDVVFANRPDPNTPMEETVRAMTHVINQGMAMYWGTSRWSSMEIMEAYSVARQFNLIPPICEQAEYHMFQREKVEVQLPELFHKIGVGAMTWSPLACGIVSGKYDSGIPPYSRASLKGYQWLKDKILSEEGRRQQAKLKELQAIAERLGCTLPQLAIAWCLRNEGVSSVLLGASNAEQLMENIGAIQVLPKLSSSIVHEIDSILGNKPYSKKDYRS
For assay [5] the target is unchanged. The assay can be described thus: enhancers of rat Kvbeta2 NADPH turnover – biochemical, NADPH fluorescence, primary screen (AID 623;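 active means NADPH fluorescence slope more negative than the mean of all samples by about 3 SD, 99.7% confidence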;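 further: fluorescence intensity change per second fitted from 20 to 320 s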). The following applies: Recombinant KvBeta, NADPH fluorescence decrease slope, 10 min; at 10 µM; stronger effect = lower value.
The target in assay [6] is Alpha-2C adrenergic receptor (Homo sapiens) (UniProt P18825). The assay can be described thus: compounds altering alpha2C-coupled GIRK flux – cell-based, HEK293 alpha2C/GIRK1/2, thallium flux, primary screen (AID 624;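 active means fluorescence slope after compound addition differing from the mean of all screened samples at 99.7% confidence, in either direction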;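 further: slope of fluorescence ratio to pre-addition baseline per second over 15 to 24 s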). The conditions noted are these: thallium flux BTC fluorescence, at 10 µM, actives lie on both sides.
Sequence of Alpha-2C adrenergic receptor (Homo sapiens) (P18825 whole entry, looked up): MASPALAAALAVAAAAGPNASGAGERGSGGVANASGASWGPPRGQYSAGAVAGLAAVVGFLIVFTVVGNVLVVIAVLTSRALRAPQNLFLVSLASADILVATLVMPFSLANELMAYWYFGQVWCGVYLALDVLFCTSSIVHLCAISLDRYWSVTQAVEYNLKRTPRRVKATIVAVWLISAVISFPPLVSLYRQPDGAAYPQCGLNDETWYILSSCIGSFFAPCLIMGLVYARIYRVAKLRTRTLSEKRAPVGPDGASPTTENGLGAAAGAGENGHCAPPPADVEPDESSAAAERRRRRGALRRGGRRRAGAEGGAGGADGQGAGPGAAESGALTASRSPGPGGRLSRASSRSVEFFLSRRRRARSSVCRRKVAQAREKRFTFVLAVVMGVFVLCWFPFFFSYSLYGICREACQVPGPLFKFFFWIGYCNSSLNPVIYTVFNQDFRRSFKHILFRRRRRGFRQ
Assay [7] in a line: blockers of RIG-like receptor reporter activation – cell-based, Sendai virus stimulus, luciferase, 10K MLSCN set, TLR/RLR signaling modifier project, primary screen (AID 602276).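 Further: firefly luciferase from ISG56 promoter only with Renilla not read in this screen; 0% = Sendai virus plus DMSO and 100% = medium plus DMSO without virus.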 The conditions noted are these: HEK293 RL24 IRF3 luciferase reporter, at 10 µM, stronger effect = higher value. On the technique in general: In a reporter assay the amount or activity of a reporter protein is the signal.

The nature of assay [8]: TLR3 IRF3 reporter activation blockers – cell-based, poly I:C stimulus, luciferase, 10K MLSCN set, primary screen (AID 602277;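 active means inhibition of the reporter signal at or above 50%; inactive means inhibition below 50%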). The conditions noted are these: HEK293-TLR3 RL24 IRF3 luciferase reporter, at 10 µM, stronger effect = higher value.

The source made the active and inactive calls.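 How the source made its calls, unless noted: active means inhibition at or above 50% at 10 µM; inactive means inhibition below 50%.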

The inhibition is the drop in the measured response relative to a control, in per cent. Take `COc1ccccc1NC(=O)CSc1nnc(Cc2cccn2C)n1-c1ccc(F)cc1`: the cell count in assay [1] is 508. In addition, the inhibition in assay [1] was -7.5% (inactive); in assay [3] it was -51.1% (inactive); in assay [7] it was 11.3% (inactive); in assay [8], 37.8% (inactive). For the same molecule, in assay [2], the inhibition of aggregation was 30.2% (inactive). For the same molecule, the figures for the nuclei count in assay [2] and in assay [3] were 86.3% and 113%, respectively. Moreover, the fluorescence slope in assay [4] is -0.529 (inactive). For the same molecule, the NADPH fluorescence slope in assay [5] is -2.1e-05 (inactive). Moreover, the slope in assay [6] is 0.00524 (inactive).
As to `CCN(C1CCCCC1)S(=O)(=O)c1ccc(S(=O)(=O)N2CCN(CCC#N)CC2)cc1`, the cell count in assay [1] amounted to 870. In addition, the inhibition is 3.3% (inactive) in assay [1], -28.6% (inactive) in assay [3], -5.6% (inactive) in assay [7] and 52% (active) in assay [8]. Also, the inhibition of aggregation in assay [2] is 8% (inactive). Further, the nuclei count in assay [2] is 102%; in assay [3], 108%. The fluorescence slope in assay [4] was -0.584 (inactive). Also, the NADPH fluorescence slope in assay [5] is -1.5e-05 (inactive). Besides, in assay [6], the slope is 0.00677 (inactive).
For `C=CCn1c(SCC(=O)Nc2ccccc2OC)nnc1-c1ccccn1`, the cell count in assay [1] was 684. Further, the inhibition was 9.1% (inactive) in assay [1], -6.9% (inactive) in assay [3], 7.11% (inactive) in assay [7] and 18.2% (inactive) in assay [8]. The inhibition of aggregation in assay [2] was 32.8% (inactive). For the same molecule, the nuclei count in assay [2] was 65.8%; in assay [3], 113%. In addition, in assay [4], the fluorescence slope was -0.344 (inactive). The NADPH fluorescence slope in assay [5] is -2.6e-05 (inactive). Moreover, the slope in assay [6] is 0.0051 (inactive).
As to `CCN(Cc1ccccc1)C(c1ccncc1)c1nnnn1C(C)(C)C` (stereo not drawn), the cell count in assay [1] was 618. In addition, the inhibition in assay [1] is 11.6% (inactive); in assay [3], -42.3% (inactive); in assay [7], 17.8% (inactive); in assay [8] it was 21.6% (inactive). In addition, the inhibition of aggregation in assay [2] was -32% (inactive). In addition, the values for the nuclei count in assay [2] and in assay [3] were 122% and 116%, respectively. Also, the fluorescence slope in assay [4] is -0.606 (inactive). In addition, the NADPH fluorescence slope in assay [5] was -3.2e-05 (inactive). Moreover, the slope in assay [6] was 0.0048 (inactive).
`COCC(=O)Nc1cc(OC)ccc1OC`: the cell count in assay [1] came to 230. Besides, the inhibition in assay [1] is -7% (inactive); in assay [3], -28.5% (inactive); in assay [7], 12.1% (inactive); in assay [8] it was 31% (inactive). In addition, the inhibition of aggregation in assay [2] is 8.8% (inactive). For the same molecule, the results for the nuclei count in assay [2] and in assay [3] were 87.6% and 84.6%, respectively. Besides, the fluorescence slope in assay [4] was -0.501 (inactive). In addition, the NADPH fluorescence slope in assay [5] is 3.1e-05 (inactive). Also, the slope in assay [6] was 0.0057 (inactive).
In the case of `CN1CCCN(CC(O)COCc2cccs2)CC1` (stereo not drawn), the cell count in assay [1] stood at 489. Moreover, the inhibition is -6.7% (inactive) in assay [1], -66% (inactive) in assay [3], -7.31% (inactive) in assay [7] and 24.2% (inactive) in assay [8]. In addition, the inhibition of aggregation in assay [2] is -19.8% (inactive). The results for the nuclei count in assay [2] and in assay [3] were 108% and 153%, respectively. Further, the fluorescence slope in assay [4] is -0.489 (inactive). The NADPH fluorescence slope in assay [5] is -3.2e-05 (inactive). The slope in assay [6] was 0.00614 (inactive).
As to `COc1ccc(C)cc1-n1c(N)c(C#N)c(C#N)c1-c1ccc(OC)c(OC)c1OC`, in assay [1], the cell count was 676. Also, the inhibition in assay [1] is -3.9% (inactive); in assay [3] it was -9.7% (inactive); in assay [7], 12% (inactive); in assay [8], 32.6% (inactive). Moreover, the inhibition of aggregation in assay [2] is 16.9% (inactive). The values for the nuclei count in assay [2] and in assay [3] were 86% and 105%, respectively. The fluorescence slope in assay [4] was -0.537 (inactive). Moreover, in assay [5], the NADPH fluorescence slope was 2.9e-05 (inactive). The slope in assay [6] was 0.00611 (inactive).
As for `Cn1c(SCc2nnc3n2CCCCC3)nc2ccccc21`, the cell count in assay [1] amounted to 252. The inhibition in assay [1] is -15.3% (inactive); in assay [3] it was -94.2% (inactive); in assay [7], 14% (inactive); in assay [8], 20% (inactive). The inhibition of aggregation in assay [2] is -3.3% (inactive). Also, the nuclei count in assay [2] came to 94.7%; in assay [3], 127%. Also, the fluorescence slope in assay [4] was -0.433 (inactive). The NADPH fluorescence slope in assay [5] was -2.7e-05 (inactive). Moreover, the slope in assay [6] is 0.00588 (inactive).
With `O=C(C1CCCN(S(=O)(=O)c2cccs2)C1)N1CCc2ccccc2C1` (stereo not drawn), in assay [1], the cell count came out at 668. The inhibition is -3.6% (inactive) in assay [1], -53.2% (inactive) in assay [3], 13.1% (inactive) in assay [7] and 14.2% (inactive) in assay [8]. In addition, the inhibition of aggregation in assay [2] is -29.8% (inactive). For the same molecule, the nuclei count in assay [2] stood at 119%; in assay [3], 109%. In assay [4], the fluorescence slope is -0.586 (inactive). For the same molecule, the NADPH fluorescence slope in assay [5] is -5.1e-05 (inactive). Also, the slope in assay [6] is 0.0027 (inactive).
In the case of `COc1cc(C(c2sc3nc(C)nn3c2O)N2CC(C)CC(C)C2)cc(OC)c1OC` (stereo not drawn), in assay [1], the cell count worked out at 468. Also, the inhibition in assay [1] is -3.4% (inactive); in assay [3], -18.2% (inactive); in assay [7] it was 9.58% (inactive); in assay [8], 18.7% (inactive). In assay [2], the inhibition of aggregation is -10.7% (inactive). Further, the nuclei count in assay [2] came to 114%; in assay [3] it was 109%. In addition, the fluorescence slope in assay [4] was -0.505 (inactive). For the same molecule, the NADPH fluorescence slope in assay [5] was -0.00015 (inactive). Also, the slope in assay [6] is 0.00579 (inactive).
For the molecule `Cc1onc(-c2c(Cl)cccc2Cl)c1C(=O)N1CCc2ccccc21`, in assay [1], the cell count worked out at 696. The inhibition is -5.8% (inactive) in assay [1], -30.8% (inactive) in assay [3], 23.7% (inactive) in assay [7] and 23.2% (inactive) in assay [8]. Besides, the inhibition of aggregation in assay [2] was -0.7% (inactive). In addition, the nuclei count came out at 93.6% in assay [2] and 92.5% in assay [3]. The fluorescence slope in assay [4] is -0.47 (inactive). Besides, the NADPH fluorescence slope in assay [5] was -3.1e-05 (inactive). Further, in assay [6], the slope is 0.00899 (inactive).
`COc1cccc(C(=O)NCc2nnc(SCC(=O)Nc3nccs3)n2-c2ccccc2)c1`: in assay [1], the cell count is 756. Also, the inhibition in assay [1] is -9.1% (inactive); in assay [3], -20.4% (inactive); in assay [7], 10.5% (inactive); in assay [8] it was 35.1% (inactive). The inhibition of aggregation in assay [2] is -1.7% (inactive). Further, the nuclei count in assay [2] was found to be 120%; in assay [3] it was 107%. Moreover, in assay [4], the fluorescence slope was -0.626 (inactive). Moreover, the NADPH fluorescence slope in assay [5] is 1.6e-05 (inactive). In addition, the slope in assay [6] is 0.0057 (inactive).
In the case of `CCn1c(=N)n(CC(O)c2ccco2)c2ccccc21` (stereo not drawn), in assay [1], the cell count is 321. The inhibition was -8.1% (inactive) in assay [1], -33% (inactive) in assay [3], 10.3% (inactive) in assay [7] and 24.1% (inactive) in assay [8]. Further, in assay [2], the inhibition of aggregation was -20.7% (inactive). The nuclei count in assay [2] was 87.8%; in assay [3], 110%. Besides, in assay [4], the fluorescence slope was -0.358 (inactive). Moreover, the NADPH fluorescence slope in assay [5] is -5.8e-05 (inactive). The slope in assay [6] was 0.00623 (inactive).

Source of the values: PubChem BioAssay.
